{
  "source": "ChEMBL document CHEMBL1201862",
  "about": "“PubChem BioAssay data set” (2004)",
  "key": {"[1]": {"molecular_target": "Pyruvate kinase PKM (Homo sapiens) (UniProt P14618)", "sequence (P14618 2-531 limits assumed)": "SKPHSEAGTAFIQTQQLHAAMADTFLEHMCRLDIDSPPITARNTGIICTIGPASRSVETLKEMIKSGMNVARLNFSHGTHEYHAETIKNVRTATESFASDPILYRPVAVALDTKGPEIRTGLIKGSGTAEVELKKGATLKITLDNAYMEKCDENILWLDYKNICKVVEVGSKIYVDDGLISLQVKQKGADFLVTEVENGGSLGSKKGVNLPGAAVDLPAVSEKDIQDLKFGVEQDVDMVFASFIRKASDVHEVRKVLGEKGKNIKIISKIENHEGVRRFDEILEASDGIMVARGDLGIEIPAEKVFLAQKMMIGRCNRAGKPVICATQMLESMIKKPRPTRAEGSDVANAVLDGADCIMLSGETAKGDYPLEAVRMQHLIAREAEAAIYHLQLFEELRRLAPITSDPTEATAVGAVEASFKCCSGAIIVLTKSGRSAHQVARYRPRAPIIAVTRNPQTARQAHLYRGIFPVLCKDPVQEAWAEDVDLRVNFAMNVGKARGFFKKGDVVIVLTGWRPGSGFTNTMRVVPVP", "test": "qHTS Assay for Activators of Human Muscle Pyruvate Kinase.", "format": "functional"}, "[2]": {"molecular_target": "Hypoxia-inducible factor 1-alpha (Homo sapiens) (UniProt Q16665)", "sequence (Q16665 whole entry, looked up)": "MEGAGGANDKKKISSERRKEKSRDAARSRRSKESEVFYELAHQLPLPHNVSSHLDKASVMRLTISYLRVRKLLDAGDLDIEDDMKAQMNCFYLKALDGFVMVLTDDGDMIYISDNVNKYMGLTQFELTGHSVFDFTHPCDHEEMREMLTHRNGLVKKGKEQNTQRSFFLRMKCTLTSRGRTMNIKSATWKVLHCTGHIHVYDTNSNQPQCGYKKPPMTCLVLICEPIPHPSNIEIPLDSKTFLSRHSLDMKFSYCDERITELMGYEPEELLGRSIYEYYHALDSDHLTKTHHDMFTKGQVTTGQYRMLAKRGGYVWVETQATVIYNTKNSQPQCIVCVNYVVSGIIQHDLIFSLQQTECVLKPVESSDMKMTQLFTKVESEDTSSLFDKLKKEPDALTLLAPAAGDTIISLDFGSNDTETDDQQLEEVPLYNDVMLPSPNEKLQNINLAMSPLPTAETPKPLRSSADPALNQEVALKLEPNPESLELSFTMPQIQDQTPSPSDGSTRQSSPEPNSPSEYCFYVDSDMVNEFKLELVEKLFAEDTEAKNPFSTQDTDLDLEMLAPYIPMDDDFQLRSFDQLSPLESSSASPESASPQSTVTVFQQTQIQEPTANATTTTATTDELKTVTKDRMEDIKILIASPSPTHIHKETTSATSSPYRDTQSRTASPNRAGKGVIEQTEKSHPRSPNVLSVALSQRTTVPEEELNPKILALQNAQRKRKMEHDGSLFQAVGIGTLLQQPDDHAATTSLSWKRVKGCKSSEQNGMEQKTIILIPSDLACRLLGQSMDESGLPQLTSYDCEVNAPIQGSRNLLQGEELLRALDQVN", "test": "qHTS Assay for Identification of Small Molecule Agonists for Hypoxia Response Element Signaling Pathway. [Related pubchem assays: 915 ]", "format": "functional"}, "[3]": {"molecular_target": "T1, M-phase phosphoprotein 8 (Homo sapiens) (UniProt Q99549)", "T1 sequence (whole entry)": "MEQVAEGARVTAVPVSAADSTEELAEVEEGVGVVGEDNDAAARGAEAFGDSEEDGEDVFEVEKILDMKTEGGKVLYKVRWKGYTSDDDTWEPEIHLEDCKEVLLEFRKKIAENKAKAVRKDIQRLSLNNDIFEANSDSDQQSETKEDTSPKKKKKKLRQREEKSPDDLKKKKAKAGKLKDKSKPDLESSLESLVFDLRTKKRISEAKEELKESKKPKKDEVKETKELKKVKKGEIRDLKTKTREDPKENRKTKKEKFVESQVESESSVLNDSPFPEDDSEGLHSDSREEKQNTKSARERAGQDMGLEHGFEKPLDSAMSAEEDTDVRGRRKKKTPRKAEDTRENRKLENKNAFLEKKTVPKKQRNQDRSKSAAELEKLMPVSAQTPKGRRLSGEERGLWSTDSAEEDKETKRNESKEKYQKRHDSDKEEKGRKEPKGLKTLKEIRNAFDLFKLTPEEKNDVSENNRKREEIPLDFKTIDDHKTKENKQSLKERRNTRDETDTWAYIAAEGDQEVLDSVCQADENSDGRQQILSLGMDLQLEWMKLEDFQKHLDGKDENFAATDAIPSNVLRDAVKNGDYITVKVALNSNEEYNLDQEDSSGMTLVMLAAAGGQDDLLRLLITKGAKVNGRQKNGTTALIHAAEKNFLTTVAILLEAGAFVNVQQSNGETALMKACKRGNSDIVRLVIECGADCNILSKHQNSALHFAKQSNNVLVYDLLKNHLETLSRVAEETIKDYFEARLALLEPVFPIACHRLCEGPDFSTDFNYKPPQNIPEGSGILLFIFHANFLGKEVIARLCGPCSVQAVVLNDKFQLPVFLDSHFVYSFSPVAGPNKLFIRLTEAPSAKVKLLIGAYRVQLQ"}, "[4]": {"molecular_target": "ATPase family AAA domain-containing protein 5 (Homo sapiens) (UniProt Q96QE3)", "sequence (Q96QE3 whole entry, the tested form may be a part)": "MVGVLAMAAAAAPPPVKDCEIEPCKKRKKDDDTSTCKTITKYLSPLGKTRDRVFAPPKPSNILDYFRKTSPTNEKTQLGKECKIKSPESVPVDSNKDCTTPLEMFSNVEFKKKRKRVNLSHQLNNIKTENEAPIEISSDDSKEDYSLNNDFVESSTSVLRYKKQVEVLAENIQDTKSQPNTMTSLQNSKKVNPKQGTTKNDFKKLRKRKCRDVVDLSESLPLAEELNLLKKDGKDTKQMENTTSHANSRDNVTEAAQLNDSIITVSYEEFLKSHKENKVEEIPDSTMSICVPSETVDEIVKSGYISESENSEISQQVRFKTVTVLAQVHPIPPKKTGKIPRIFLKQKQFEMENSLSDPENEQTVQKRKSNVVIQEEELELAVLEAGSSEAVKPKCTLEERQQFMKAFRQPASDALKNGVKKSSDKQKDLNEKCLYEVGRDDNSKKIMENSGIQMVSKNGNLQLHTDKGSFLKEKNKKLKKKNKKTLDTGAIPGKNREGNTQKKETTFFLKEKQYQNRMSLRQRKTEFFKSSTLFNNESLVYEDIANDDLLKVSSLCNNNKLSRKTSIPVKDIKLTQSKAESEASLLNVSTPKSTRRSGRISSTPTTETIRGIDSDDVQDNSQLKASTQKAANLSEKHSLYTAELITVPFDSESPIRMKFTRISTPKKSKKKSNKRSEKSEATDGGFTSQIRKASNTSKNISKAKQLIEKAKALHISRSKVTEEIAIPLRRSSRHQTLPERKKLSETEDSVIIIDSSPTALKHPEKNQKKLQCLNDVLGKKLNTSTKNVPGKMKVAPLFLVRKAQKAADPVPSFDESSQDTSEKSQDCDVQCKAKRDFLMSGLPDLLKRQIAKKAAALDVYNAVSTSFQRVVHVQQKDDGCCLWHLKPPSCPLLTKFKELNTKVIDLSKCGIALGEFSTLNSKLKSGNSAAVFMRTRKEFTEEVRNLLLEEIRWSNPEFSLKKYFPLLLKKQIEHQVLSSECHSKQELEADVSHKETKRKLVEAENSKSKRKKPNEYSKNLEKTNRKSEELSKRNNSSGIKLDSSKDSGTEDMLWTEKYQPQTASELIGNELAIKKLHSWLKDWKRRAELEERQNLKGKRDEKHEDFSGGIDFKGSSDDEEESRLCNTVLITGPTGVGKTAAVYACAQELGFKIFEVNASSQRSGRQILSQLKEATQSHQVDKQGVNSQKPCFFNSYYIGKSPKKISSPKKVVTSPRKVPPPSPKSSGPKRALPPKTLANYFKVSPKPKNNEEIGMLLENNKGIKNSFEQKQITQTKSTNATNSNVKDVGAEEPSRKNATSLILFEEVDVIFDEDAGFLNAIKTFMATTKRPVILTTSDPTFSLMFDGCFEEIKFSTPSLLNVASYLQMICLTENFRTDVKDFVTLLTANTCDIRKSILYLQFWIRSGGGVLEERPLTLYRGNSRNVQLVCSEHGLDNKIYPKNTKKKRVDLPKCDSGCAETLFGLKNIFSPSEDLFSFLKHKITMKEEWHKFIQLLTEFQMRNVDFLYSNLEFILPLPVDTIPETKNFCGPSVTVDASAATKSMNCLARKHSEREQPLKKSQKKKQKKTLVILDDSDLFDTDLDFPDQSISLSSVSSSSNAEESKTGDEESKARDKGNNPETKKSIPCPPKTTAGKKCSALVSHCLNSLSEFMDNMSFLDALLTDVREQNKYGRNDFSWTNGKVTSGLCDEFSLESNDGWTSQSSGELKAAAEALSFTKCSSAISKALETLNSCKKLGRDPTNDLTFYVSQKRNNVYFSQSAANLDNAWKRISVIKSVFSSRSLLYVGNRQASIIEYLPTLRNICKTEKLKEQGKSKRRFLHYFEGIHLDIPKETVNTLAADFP", "test": "qHTS screen for small molecules that inhibit ELG1-dependent DNA repair in human embryonic kidney (HEK293T) cells expressing luciferase-tagged ELG1: Hit Confirmation using MMS Stimulated ELG1.", "format": "functional"}, "[5]": {"test": "small-molecule DNA binding by polarization – biochemical, fluorescence polarization, cherry-pick, counter-screen for EWS/Fli inhibitor project, dose response (AID 720586)"}, "[6]": {"molecular_target": "T2, DNA polymerase eta (Homo sapiens) (UniProt Q9Y253)", "T2 sequence (whole entry)": "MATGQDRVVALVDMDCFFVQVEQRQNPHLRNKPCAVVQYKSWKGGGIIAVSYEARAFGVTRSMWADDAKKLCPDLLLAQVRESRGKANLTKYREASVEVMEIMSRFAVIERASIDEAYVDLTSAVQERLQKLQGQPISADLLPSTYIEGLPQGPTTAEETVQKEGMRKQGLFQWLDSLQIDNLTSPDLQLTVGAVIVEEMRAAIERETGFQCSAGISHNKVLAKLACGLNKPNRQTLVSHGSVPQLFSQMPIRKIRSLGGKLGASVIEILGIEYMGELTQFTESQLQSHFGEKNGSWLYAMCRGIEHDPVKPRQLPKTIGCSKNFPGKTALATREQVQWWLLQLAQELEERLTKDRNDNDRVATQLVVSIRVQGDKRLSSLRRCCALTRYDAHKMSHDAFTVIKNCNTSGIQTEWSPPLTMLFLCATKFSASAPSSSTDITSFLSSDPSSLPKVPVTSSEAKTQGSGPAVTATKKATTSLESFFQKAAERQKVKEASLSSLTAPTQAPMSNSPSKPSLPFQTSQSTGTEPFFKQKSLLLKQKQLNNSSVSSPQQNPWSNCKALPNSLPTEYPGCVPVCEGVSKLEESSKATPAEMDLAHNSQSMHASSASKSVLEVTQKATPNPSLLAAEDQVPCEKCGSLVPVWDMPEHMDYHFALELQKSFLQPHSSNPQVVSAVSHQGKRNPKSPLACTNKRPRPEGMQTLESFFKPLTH", "test": "qHTS for Inhibitors of Polymerase Eta: Confirmatory Assay for Cherry-picked Compounds.", "format": "functional"}, "[7]": {"molecular_target": "Nuclear factor erythroid 2-related factor 2 (Homo sapiens) (UniProt Q16236)", "sequence (Q16236 whole entry)": "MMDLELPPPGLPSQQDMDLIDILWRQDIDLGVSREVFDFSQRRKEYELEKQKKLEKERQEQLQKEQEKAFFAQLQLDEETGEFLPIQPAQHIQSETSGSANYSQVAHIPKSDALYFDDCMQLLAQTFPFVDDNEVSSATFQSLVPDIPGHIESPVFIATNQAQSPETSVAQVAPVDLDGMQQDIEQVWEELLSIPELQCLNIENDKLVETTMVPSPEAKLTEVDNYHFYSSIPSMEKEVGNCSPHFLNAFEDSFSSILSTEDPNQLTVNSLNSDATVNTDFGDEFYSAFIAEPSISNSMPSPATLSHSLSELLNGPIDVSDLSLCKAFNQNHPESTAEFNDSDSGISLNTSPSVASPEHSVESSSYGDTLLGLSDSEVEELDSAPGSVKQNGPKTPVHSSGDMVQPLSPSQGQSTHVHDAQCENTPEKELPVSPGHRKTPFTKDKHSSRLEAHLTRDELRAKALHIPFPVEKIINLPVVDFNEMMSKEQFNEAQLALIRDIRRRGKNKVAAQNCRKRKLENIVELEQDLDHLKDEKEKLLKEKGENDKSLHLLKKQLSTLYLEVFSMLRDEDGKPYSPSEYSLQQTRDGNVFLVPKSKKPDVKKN"}, "[8]": {"molecular_target": "T3, DNA polymerase kappa (Homo sapiens) (UniProt Q9UBT6)", "T3 sequence (whole entry)": "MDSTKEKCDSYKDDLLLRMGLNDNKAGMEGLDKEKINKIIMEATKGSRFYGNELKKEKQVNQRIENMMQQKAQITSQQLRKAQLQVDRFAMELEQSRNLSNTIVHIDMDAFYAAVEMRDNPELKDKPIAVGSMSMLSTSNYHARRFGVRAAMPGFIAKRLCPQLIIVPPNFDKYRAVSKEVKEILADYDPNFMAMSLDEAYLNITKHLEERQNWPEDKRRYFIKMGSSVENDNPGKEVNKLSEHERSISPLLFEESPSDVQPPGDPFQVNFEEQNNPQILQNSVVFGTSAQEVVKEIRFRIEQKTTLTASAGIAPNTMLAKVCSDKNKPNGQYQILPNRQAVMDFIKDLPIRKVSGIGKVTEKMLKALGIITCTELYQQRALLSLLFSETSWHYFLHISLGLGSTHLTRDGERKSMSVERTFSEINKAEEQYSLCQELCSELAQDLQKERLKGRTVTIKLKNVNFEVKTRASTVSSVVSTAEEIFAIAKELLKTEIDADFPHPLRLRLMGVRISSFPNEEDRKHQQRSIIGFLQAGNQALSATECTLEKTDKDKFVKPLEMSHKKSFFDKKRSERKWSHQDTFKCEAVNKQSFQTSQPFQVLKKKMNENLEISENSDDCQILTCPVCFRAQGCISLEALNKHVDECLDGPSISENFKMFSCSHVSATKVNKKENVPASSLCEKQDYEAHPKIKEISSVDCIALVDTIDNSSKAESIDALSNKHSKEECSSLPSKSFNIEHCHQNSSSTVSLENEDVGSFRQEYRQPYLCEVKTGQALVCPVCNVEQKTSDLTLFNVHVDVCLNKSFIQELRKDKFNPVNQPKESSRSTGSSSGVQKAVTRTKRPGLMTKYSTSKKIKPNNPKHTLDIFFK"}},
  "note": "Several values for one entry are separate records, joined by “and”; a condition that tells them apart may be missing. Equal values may be shown once. These assays gave more results; the selection is not random. For part of these data: Measured potencies and affinities stand elsewhere. Activity calls are given as the source filed them. Unless noted, the rule behind the calls is not given here.",
  "data": [
    {"molecule": "N[C@H](CCC(=O)O)C(=O)O", "values": [
      {"measurement": "Potency", "setting": "[1]", "value": "inactive"}
    ]},
    {"molecule": "O=C(O)Cc1ccccc1Nc1c(Cl)cccc1Cl", "values": [
      {"measurement": "Potency", "setting": "[2]", "value": "6.31 µM (active) and 25.1 µM (active)"},
      {"measurement": "Potency", "setting": "[3]", "value": "inactive"}
    ]},
    {"molecule": "O=C(O)c1cc(/N=N/c2ccc(S(=O)(=O)Nc3ccccn3)cc2)ccc1O", "values": [
      {"measurement": "Potency", "setting": "[4]", "value": "inactive"}
    ]},
    {"molecule": "Nc1nc2cc3c(cc2cc1C(=O)NCCc1c[nH]c2ccccc12)OCO3", "values": [
      {"measurement": "AbsAC35", "setting": "[5]", "value": "251 µM (active)"}
    ]},
    {"molecule": "COc1ccc(C2=Nn3c(nnc3-c3ccccc3F)SC2)cc1OC1CCOC1", "note": "(configuration not stated)", "values": [
      {"measurement": "AbsAC35", "setting": "[5]", "value": "137 µM (active)"}
    ]},
    {"molecule": "CC(C)(O)c1ccccc1CC[C@@H](SCC1(CC(=O)O)CC1)c1cccc(/C=C/c2ccc3ccc(Cl)cc3n2)c1", "values": [
      {"measurement": "Potency", "setting": "[6]", "value": "213 µM (active)"}
    ]},
    {"molecule": "CISPLATIN, CHEMBL11359", "values": [
      {"measurement": "GI50", "setting": "P388/ADR", "value": 0.561, "unit": "µM"},
      {"measurement": "GI50", "setting": "SN12K1", "value": 4.06, "unit": "µM"},
      {"measurement": "GI50", "setting": "P388", "value": 0.248, "unit": "µM"}
    ]},
    {"molecule": "CC(=O)OCc1ccccc1", "values": [
      {"measurement": "Potency", "setting": "[7]", "value": "30.6 µM (active)"}
    ]},
    {"molecule": "Cc1cc(C)c(NC(=O)Cn2c(=O)n(Cc3ccc(C(=O)NCc4ccco4)cc3)c(=O)c3sccc32)c(C)c1", "values": [
      {"measurement": "Potency", "setting": "[8]", "value": "299 µM (active)"}
    ]}
  ]
}
